Screens (PubChem BioAssay)
a7 integrin act – qHTS for Activators of Integrin-Mediated Alleviation for Muscular Dystrophy. alpha7betagal myoblasts, beta-gal FDG fluorescence, 48 h. Potency, µM (highest dose often 38.3 µM), for inactives: at the highest dose activation, hits mostly activators. actives 0.064% (n = 350,000);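 note: 100% = response of the positive control SU9516; nearly all actives have a fitted effect of over 60% in size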
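Alpha7betagal+/- myoblasts (passage 13) were plated 16-24 hr, then exposed to compounds (1:260 dilution of DMSO stock) for 48 hours at 37C. After MPER lysis, β-galactosidase reporter activity was read as FDG fluorescence (ex 480/em 540) after 30 minutes.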
RORgamma inh – qHTS for inhibitors of ROR gamma transcriptional activity | Drosophila S2 Gal4-RORgamma UAS-luciferase reporter, 20 h | actives 5.4% (n = 310,000) | Nuclear receptor ROR-gamma (Mus musculus), P51450 | Potency, µM (series often up to 53.6 µM), without a hit: top-dose activity change, negative = inhibition, most hits filed as inhibitors; note: % is set by controls: 0 for no effect and ±100 for the full control effect; nearly all actives have a fitted effect of over 60% in size
Target sequence (P51450 whole entry, looked up, the tested form may be a part): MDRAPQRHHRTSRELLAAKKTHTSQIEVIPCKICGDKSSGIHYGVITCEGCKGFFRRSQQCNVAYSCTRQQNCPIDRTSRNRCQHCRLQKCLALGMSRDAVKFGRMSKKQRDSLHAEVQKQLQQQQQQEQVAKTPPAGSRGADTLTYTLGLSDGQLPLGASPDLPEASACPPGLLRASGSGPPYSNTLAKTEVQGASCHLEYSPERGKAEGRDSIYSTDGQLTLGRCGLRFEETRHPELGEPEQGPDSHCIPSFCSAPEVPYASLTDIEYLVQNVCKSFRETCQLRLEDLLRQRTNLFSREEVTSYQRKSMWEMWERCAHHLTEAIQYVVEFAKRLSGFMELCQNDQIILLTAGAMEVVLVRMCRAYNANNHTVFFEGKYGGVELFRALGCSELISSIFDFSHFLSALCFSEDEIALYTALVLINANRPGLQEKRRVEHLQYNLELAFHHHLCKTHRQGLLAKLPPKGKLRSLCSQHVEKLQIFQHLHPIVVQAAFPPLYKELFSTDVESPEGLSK
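Schneider cells (Drosophila), stable Gal4 DBD–ROR gamma + UAS-luc; 1 hr cmpd preincubation; Cu2+ induction 700 uM final; 20 hr ambient; luminescence.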
Gal4-VP16 FLuc – VP16 counterscreen qHTS for inhibitors of ROR gamma transcriptional activity. AID 2546, 2010. Potency, µM (series often up to 53.6 µM), without a hit: at the highest dose activity, negative = inhibition, most hits filed as inhibitors. Drosophila S2 Gal4-VP16 UAS-luciferase, luminescence, 20 h. actives 3.5% (n = 310,000);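 note: Gal4-VP16 expression switched on by copper sulfate through the metallothionein promoter; % is set by controls: 0 for no effect and ±100 for the full control effect; nearly all actives have a fitted effect of over 50% in size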
Mito fusion act – qHTS Assay for Small Molecule Inhibitors of Mitochondrial Division or Activators of Mitochondrial Fusion | actives 0.23% (n = 320,000) | AID 485298, 2010 | Potency, µM (highest dose often 46.1 µM), inactives show at the top dose growth rescue (activation), hits mostly activators | S. cerevisiae fusion-defective mutant growth rescue, CellTiterGlo 48 h; note: % of control where 0% means no effect; nearly all actives have a fitted effect of over 45% in size
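Yeast fusion mutant, YPEG (non-fermentable carbon), compound, 48 h at 37C non-permissive; CellTiterGlo added, 10 min RT, luminescence read. Rescued growth = division inhibition.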
uPA surface inh – qHTS for Inhibitors of Cell Surface uPA Generation. Potency, µM (top dose mostly 38.3 µM), for inactives: top-dose activity change, negative = inhibition, usual class: inhibitors. cell surface uPA generation assay, qHTS. actives 0.31% (n = 330,000). AID 540303, 2011; active = well fitted inhibition curve with a large enough effect; inconclusive = small, poorly fitted or top-dose-only effect; inactive = no such curve, though single readings can be large or run the other way; tested in mouse RAW 264.7 cells; note: % is set by controls: 0 for no effect and ±100 for the full control effect; nearly all actives have a fitted effect of over 55% in size
Chronic BCR inh – qHTS Assay to Find Inhibitors of Chronic Active B-Cell Receptor Signaling | ABC-DLBCL IkBa-CBG/CBR reporter, luminescence ratio, 4 h | Potency, µM (highest dose often 46.1 µM), for inactives: at the top dose activity change, negative = inhibition, usual class: inhibitors | actives 0.05% (n = 340,000); active = well fitted inhibition curve with a large enough effect in the signal ratio, with a control signal flat, not every such curve was filed as active; inconclusive = small, poorly fitted or top-dose-only effect, or effect the other way, or a change in a side signal; the % refers to the signal ratio;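 note: plate controls were basal doxycycline-induced cells for no effect and cells given 10 µM MG132 for full effect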
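Concentration-response series (up to 46 uM) were applied to TMD8 dual-reporter cells for 4 h at 37C with doxycycline. Green/red ratio, after filter-overlap correction, defined %Activity; red signal alone was normalised to basal cells and zero luminescence.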
The depositor's hits bear a star; ? = inconclusive; / = no result given; ! = not active in a repeat; [ ] = another dose, or the depositor's remark. Sampled rows, rich in hits. Any-hit rate of the full collection: about 5.5%. Unless noted, calls come from the whole dose curve; as a rule, active = well fitted curve in the direction sought with a large enough effect; inconclusive = small, poorly fitted or top-dose-only effect, or another doubt; inactive = no such curve, though single readings can be large; an effect the other way counts as inactive or inconclusive. Potency is the fitted concentration of half-maximal effect.

SMILES	a7 integrin act	RORgamma inh	Gal4-VP16 FLuc	Mito fusion act	uPA surface inh	Chronic BCR inh
COc1ccc(Br)cc1CNc1ccc2[nH]c(=O)[nH]c2c1	4%	3%	-13%	3%	2%	0%
COc1cccc(/C=C2/SC(=S)N(CC(=O)NNC(=O)c3ccccc3OC)C2=O)c1	-20%	10µM*	?	16%	-4%	1%
Cc1cc(NCc2ccccn2)n2nc(C)c(-c3ccc(Cl)cc3)c2n1	0%	0.063µM*	0.71µM*	8%	3%	4%
O=C(N/N=C/c1cc(Cl)cc([N+](=O)[O-])c1O)c1cc(-c2ccccn2)nc2ccccc12	-15%	5.6µM*	10µM*	8%	?	-3%
NS(=O)(=O)c1ccc(NC(=S)NC2CCCCCC2)cc1	-33%	5%	2%	-1%	-2%	?
O=C(Cn1c(=O)n2nc(-c3cccc(F)c3)nc2c2ccccc21)N1CCN(c2ccccc2F)CC1	/	/	/	/	/	12%
N/C(Cc1ccc([N+](=O)[O-])cc1)=N\OC(=O)C(c1ccccc1)c1ccccc1	-61%	?	10µM*	-19%	-4%	-6%
CCCCN(C)CCCNC(=O)C1(O)c2ccccc2NC(=O)N1c1ccc(Cl)cc1 (centres undefined)	7%	-19%	-5%	-1%	-5%	?
CN(CCC(=O)Nc1ccc(Cl)cc1)Cc1ccccc1	-14%	-6%	-2%	-10%	1%	0%
CC1=CC(C)(C)Nc2ccc(OC(=O)CN3C(=O)CCC3=O)cc21	-63%	5.6µM*	7.1µM*	-1%	?	?
C=CCOc1ccc2c(=O)n(C)c3ccccc3c2c1	/	8%	2%	/	/	/
CCCCOc1ccc(OC(=O)Nc2cc(Cl)ccc2OC)cc1	-48%	1%	2%	-14%	?	?
CN(C)/N=C/c1ccc(/C=N/NC(N)=S)o1	26%	14µM*	?	1%	3%	?
CCCc1cc(=O)[nH]c2nnc(SCC(=O)Nc3ccc(OC)cc3)n12	/	/	/	/	/	-1%
Cc1ccc(NC(=S)NC2CCSc3ccccc32)cc1C (centres undefined)	-15%	3.5µM*	4µM*	-11%	4%	?
O=C(NNC(=S)Nc1cccc(C(F)(F)F)c1)c1ccccc1Cl	4%	13µM*	10µM*	8%	-5%	-3%
COc1ccc(C2CC(c3cccs3)=NN2C(=O)CCl)cc1OC (centres undefined)	-57%	?	?	6%	-12%	-19%
O=C(N/N=C/c1cccc(Oc2ccccc2)c1)c1cccc(Br)c1	-23%	10µM*	?	18%	3%	1%
O=c1oc2ccccc2c(Nc2cccc3ccccc23)c1[N+](=O)[O-]	-1%	?	?	2%	0%	?
O=c1ccc2ccccc2[nH]1	/	6.3µM*	13µM*	/	/	/
CC(C)(C)OC(=O)[C@H](Cc1ccccc1)NC(=O)c1nc[nH]c1C(=O)N1CCN(C(=O)OC(C)(C)C)CC1	3%	11µM*	?	-2%	17%	13%
CCOc1ccc(-n2c(-c3ccccc3)c[n+]3c2CCC3)cc1	?	?	8.9µM*	-2%	-17%	1%
O=C(NC(=S)Nc1ccccc1O)c1ccc(-c2ccc(Cl)cc2)o1	-35%	3.2µM*	7.9µM*	-9%	-4%	4%
CC(C)(C)c1cc(C(=O)/C=C/c2ccc(C(=O)O)cc2)cc(C(C)(C)C)c1	/	7.1µM*	?	/	/	/
CCOC(=O)Cc1cc(=O)n2[nH]c(C)c(-c3ccccc3)c2n1	9%	13µM*	?	-8%	-4%	?
SMILES	a7 integrin act	RORgamma inh	Gal4-VP16 FLuc	Mito fusion act	uPA surface inh	Chronic BCR inh
COC(=O)C(COC(=O)c1c(F)cccc1F)NC(=O)c1c(F)cccc1F (centres undefined)	-38%	-30%	-15%	-9%	?	0%
O=C(NCc1ccco1)c1cnn2c(C(F)(F)F)cc(-c3ccccc3)nc12	28%	16µM*	11µM*	?	-10%	16%
CCCCN1CCC(n2c(=O)[nH]c3ccccc32)CC1	/	/	/	-8%	/	/
O=C(NC(=Nc1nc2ccccc2o1)NC(=O)c1ccccc1)c1ccccc1	-5%	-9%	22%	-3%	-7%	?
COc1cn(CC(=O)Nc2c(C)cc(C)cc2C)c(CN2CCCCC2)cc1=O	/	/	/	/	/	11%
CC(C)(C)OC(=O)[C@H](Cc1ccccc1)NC(=O)c1nc[nH]c1C(=O)N1CCc2ccccc2C1	0%	?	?	4%	-6%	12%
O=C(N/N=C\c1ccc([N+](=O)[O-])o1)C1COc2ccccc2O1 (centres undefined)	-66%	-43%	?	7%	-12%	0%
COCc1nc2ccccc2n1Cc1ccc(Br)cc1	8%	10µM*	?	13%	8%	-6%
CCC(C(=O)OCC(=O)N1CCN(c2ccc(OC)cc2)CC1)c1ccccc1 (centres undefined)	-18%	/	/	2%	5%	-2%
O=C(Nc1ccc(Br)cc1)C1OCCc2ccccc21 (centres undefined)	-23%	37%	-4%	-10%	-5%	10%
Cc1ccccc1CN1C(=O)c2ccccc2S1(=O)=O	-48%	-1%	5%	14%	-17%	-9%
Fc1ccc(NC(=S)NCc2ccc3c(c2)OCO3)cc1	-3%	11µM*	?	5%	5%	6%
COc1ccc(OC)c(Nc2nc(N(C)c3ccccc3)nc(N)c2[N+](=O)[O-])c1	26%	0%	2%	?	-4%	7%
Cc1cc(O)c2c(c1O)C(=O)C(O)=C(O)C2=O	/	-44%	-14%	/	/	/
COCCCNC(=S)NNC(=O)c1cc(-c2ccncc2)nc2ccccc12	-13%	?	?	2%	-3%	-2%
C/C(=N\Nc1ncc(Cl)cc1Cl)c1ccc(OC(F)F)cc1	11%	11µM*	?	-1%	1%	?
NS(=O)(=O)c1ccc(NC(=O)c2cc(-c3ccccc3O)n[nH]2)cc1	10µM*	22%	5%	-8%	5%	-11%
CSc1ccc(/C=C/C(=O)N2CCN(c3ccccn3)CC2)cc1	-21%	13µM*	-27%	-1%	-20%	?
O=C(NC(=S)Nc1cc([N+](=O)[O-])ccc1O)c1ccc2c(c1)OCO2	9%	4µM*	2.8µM*	1%	-12%	?
C=CCNC(=S)N/N=C/c1cn(-c2ccccc2)nc1-c1ccc(OC)cc1	14%	0.71µM*	1.3µM*	-5%	3%	?
Cc1ccccc1NC(=O)CCC(=O)N/N=C/c1cc([N+](=O)[O-])ccc1O	7%	4µM*	?	3%	-7%	-1%
COc1ccc2c(c1)C(=O)[C@H](O)[C@@H](c1ccc(OC)c(Br)c1)O2	-35%	7.1µM*	13µM*!	2%	?	?
